In PubChem BioAssay (NCI):
The panel holds about 83,000 compounds, 20% with a hit somewhere; the sample as a whole holds those more often.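 Single-dose data. Exposure time 48 hours. Values below 10 considered active.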 Values without a mark were called inactive. Activity calls are given as the source filed them.

Experiments:
Assay in all cases: NCI-60 one-dose screen, 48 h (100 = growth as untreated, 0 = no growth, -100 = all killed)
[1] = test system: NCI-H23 lung; conditions: 10 µM unless noted
[2] = test system: NCI-H226 lung; conditions: 10 µM unless noted
[3] = test system: NCI-H322M lung; conditions: 10 µM unless noted
[4] = test system: HOP-62 NSCLC; conditions: 10 µM unless noted
[5] = test system: NCI-H460 lung; conditions: 10 µM unless noted
[6] = test system: HOP-92 NSCLC; conditions: 10 µM unless noted
[7] = test system: NCI-H522 lung; conditions: 10 µM unless noted
[8] = test system: A549/ATCC NSCLC; conditions: 10 µM unless noted
[9] = test system: 786-0 renal; conditions: 10 µM unless noted
[10] = test system: COLO 205 colon; conditions: 10 µM unless noted
[11] = test system: DU-145 prostate; conditions: 10 µM unless noted
[12] = test system: K-562 leukemia; conditions: 10 µM unless noted
[13] = test system: MALME-3M melanoma; conditions: 10 µM unless noted
[14] = test system: MDA-MB-231 breast; conditions: 10 µM unless noted
[15] = test system: RXF 393 renal; conditions: 10 µM unless noted
[16] = test system: SF-268 CNS; conditions: 10 µM unless noted
[17] = test system: SF-295 CNS; conditions: 10 µM unless noted
[18] = test system: SF-539 CNS; conditions: 10 µM unless noted
[19] = test system: UACC-257 melanoma; conditions: 10 µM
[20] = test system: M14 melanoma; conditions: 10 µM unless noted

| Compound | growth [1] | growth [2] | growth [3] | growth [4] | growth [5] | growth [6] | growth [7] | growth [8] | growth [9] | growth [10] | growth [11] | growth [12] | growth [13] | growth [14] | growth [15] | growth [16] | growth [17] | growth [18] | growth [19] | growth [20] |
| --- | --- | --- | --- | --- | --- | --- | --- | --- | --- | --- | --- | --- | --- | --- | --- | --- | --- | --- | --- | --- |
| CCc1ccc(NC(=O)N[C@@H](Cc2cc(F)cc(F)c2)C(=O)N[C@@H]2C(=O)N3CCC[C@H]3C(=O)N3CCO[C@H](C)[C@H]3C(=O)N[C@@H](CO)C(=O)N3C[C@H](C)C[C@H]3C(=O)O[C@H]2C)c(F)c1 | 35.4% | 4.36% (active) | 50.8% | 32.6% | 16.3% | -1.76% (active) | 17.5% | 26.9% | 39.8% | -42.7% (active) | 26.4% | 21.5% | 40.8% | 33.3% | -5.23% (active) | 32.4% | 12.6% | 39.9% | 12.9% | 24% |
| C(=C(\C1=NCCN1)n1cnc2ccccc21)/c1cccc2ccccc12 | 90.7% | 76.4% | 88.2% | 88.6% | 101% | 8.37% (active) | 79.4% | 94% | 92.5% | 106% | 98.1% | 84.9% | 91.7% | 81% | 46.9% | 85% | 76.9% | 91.7% | 94.7% | 70% |
| O=C1c2c(c3c4cc(Br)ccc4[nH]c3c3ccc4ccccc4c23)C(=O)N1CCN1CCNCC1 | 77.1% | 87.6% | 95.6% | 60.9% | 36.5% | 82.5% | 74.3% | 54.4% | 76.5% | 86.5% | 72.1% | -25.7% (active) | 80.5% | 84.1% | 82.8% | 72.7% | 73.6% | 87.1% | 98.3% | 87.6% |
| NC(=S)N/N=C(/C=C/c1cn(-c2ccccc2)nc1-c1ccc(Cl)cc1)c1cc2ccccc2oc1=O | 46.5% | 62.2% | 60% | 43% | 18.3% | 70.2% | 46.9% | 41.4% | 58.1% | 38.1% | 57.7% | 20.8% | 71.2% | 48.9% | 106% | 52.9% | 25.2% | 51.1% | 76.3% | 54.1% |
| CCOC(=O)c1c(NC(=O)c2cccc(C(F)(F)F)c2)sc2c(CN3CCN(C)CC3)c(O)ccc12 | 53.4% | 83.8% | 8.01% (active) | 38.8% | -64.4% (active) | 30.7% | -14.4% (active) | 32% | -83.6% (active) | -55.1% (active) | -85.6% (active) | 1.42% (active) | -86.6% (active) | -75.5% (active) | 35.1% | 26.2% | -81% (active) | -94.7% (active) | 28.1% | -54.6% (active) |
| CCOC(=O)/C(F)=C/C1CC1C1CCCCC1 (stereo not given) | 97.4% | 104% | 105% | 122% | 104% | 83.1% | 103% | 104% | 102% | 110% | 105% | 117% | 97.9% | 98.6% | 108% | 102% | 103% | 94.3% | 120% | 98.9% |
| CC1COc2c(N3CCN(C)CC3)c(F)cc3c(=O)c(C(=O)N/N=C/c4cc[nH]c4)cn1c23 (stereo not given) | 41.1% | 50% | 65.7% | 38% | 0.46% (active) | 28% | 13.8% | -5.87% (active) | 1.52% (active) | 54.4% | 42% | -27.8% (active) | -3.02% (active) | 44.4% | 16% | 59.1% | 70.3% | 38.5% | -74.5% (active) | -79.8% (active) |
| O=C(Nc1cc(F)cc2cccnc12)c1cnc(N2CCOCC2)cn1 | 59.2% | 80.7% | 92% | 87.3% | 98.9% | 83.7% | 15.2% | 95.3% | 65.7% | 18.1% | 68.5% | 22.7% | 53.6% | 54.7% | 59.8% | 94.3% | 97.4% | 87.6% | 30.6% | 70.6% |
| N/C(=N\OC(=O)CSc1nc2ccccc2s1)c1ccc(Cl)cc1 | 97.7% | 98% | 101% | 88.2% | 108% | 98% | 95% | 103% | 102% | 106% | 105% | 99.1% | 105% | 92% | 122% | 96.2% | 104% | 95.5% | 104% | 100% |
| COc1cc(CNC(=O)Cc2ccccc2[N+](=O)[O-])ccc1OCC(=O)NO | 102% | 100% | 107% | 102% | 114% | 101% | 102% | 106% | 106% | 104% | 108% | 105% | 100% | 102% | 116% | 102% | 105% | 95.9% | 105% | 101% |
| O=C(CCCCCCN1CC(=O)N2[C@@H](c3ccccc3)c3[nH]c4ccccc4c3C[C@H]2C1=O)NO | 70.9% | 105% | 72.4% | 58.5% | 54.2% | 57.9% | 35% | 95.9% | 93.3% | 58.8% | 58.3% | 26.3% | 21.8% | 70.1% | 76.6% | 82.1% | 57.4% | 62.5% | 45.7% | 49.9% |
| CC(C)=CCc1c(O)c(CC=C(C)C)c2c(c1O)C(=O)C1=C[C@@H]3C[C@H]4C(C)(C)O[C@@](C/C=C(\C)C(=O)O)(C3=O)[C@@]14O2 | -59.3% (active) | 72.1% | 21.7% | -13.7% (active) | -41.8% (active) | -21.8% (active) | -51.4% (active) | 4.97% (active) | -27.6% (active) | -94.2% (active) | -60.5% (active) | 5.16% (active) | -19.3% (active) | 29.8% | -82.2% (active) | 5.98% (active) | -9.35% (active) | -77.5% (active) | -38.2% (active) | 5.07% (active) |
| CCN(CC)CCCC(C)NCC(=O)NC(c1ccc2c(c1)OCO2)c1cc(Cl)c2cccnc2c1O (stereo not given) | 41.7% | 41.2% | 35.2% | 21.6% | 8.77% (active) | 35.9% | 37.4% | 24.1% | 7.03% (active) | 17.6% | 44.2% | 10.6% | 5.27% (active) | 35.5% | 67.5% | 22.7% | -53.3% (active) | 6.63% (active) | 76.6% | -9.39% (active) |
| NC(=O)N1N=C(c2cc3ccccc3oc2=O)CC1c1cn(-c2ccccc2)nc1-c1ccc(Cl)cc1 (stereo not given) | 41.8% | 50.4% | 52% | 43.1% | 22.2% | 42.6% | 45.2% | 29.6% | 39.3% | 28.8% | 56.6% | 27.4% | 69.6% | 54.3% | 88.2% | 54.5% | 19.6% | 42.8% | 59.5% | 43.9% |
| C#C[C@]1(O)CC[C@H]2[C@@H]3CC=C4c5sc(-c6ccc(OC)cc6)nc5CC[C@]4(C)[C@H]3CC[C@@]21C | 73.7% | 69.3% | 74.5% | 70.8% | 43.5% | 102% | 80.6% | 74.7% | 16.8% | 81.9% | 76.9% | 14.5% | 51% | 72.3% | -46.3% (active) | 58.9% | -36.6% (active) | 18.1% | 30.3% | 36.4% |
